PG9 Ab binder: binds the HIV-1 gp120 antibody PG9 | TR-FRET gp120-PG9 antibody binding | inhibition, % at 6.7 µM | actives 0.43% (n = 360,000); in the data active = inhibition above about 8.5%
MsrA act: bovine methionine sulfoxide reductase A activation; purified bovine MsrA, absorbance read-out; activation, % at 10.6 µM; actives 0.3% (n = 360,000); in the data active = activation above about 7.5%
MsrA inh: bovine MsrA inhibition; purified bovine MsrA, absorbance read-out; inhibition, % at 15.5 µM; actives 0.75% (n = 360,000); AID 651718; in the data active = inhibition above about 4.5%
rCAG RNA binder: molecules binding r(CAG) RNA repeats. inhibition, % at 3 µM. r(CAG) RNA repeat, TO-PRO-1 dye displacement fluorescence. actives 1.3% (n = 370,000);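 active = inhibition above the plate cutoff, the mean of all test compounds on that plate plus 3 SD, cut at about 35% in these data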;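 note: higher means more dye released from RNA so lower well fluorescence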
HGIII-sPLA2 inh: Blocks human group III sPLA2 activity | inhibition, % at 12.2 µM | QFRET BODIPY PC-A2 liposome hydrolysis, fluorescence | actives 0.56% (n = 370,000) | Q9NZ20;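 active = inhibition above mean plus 3 SD of compounds lying within the high and low control bounds, cut at about 19% in these data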
Target sequence (Q9NZ20 whole entry, looked up): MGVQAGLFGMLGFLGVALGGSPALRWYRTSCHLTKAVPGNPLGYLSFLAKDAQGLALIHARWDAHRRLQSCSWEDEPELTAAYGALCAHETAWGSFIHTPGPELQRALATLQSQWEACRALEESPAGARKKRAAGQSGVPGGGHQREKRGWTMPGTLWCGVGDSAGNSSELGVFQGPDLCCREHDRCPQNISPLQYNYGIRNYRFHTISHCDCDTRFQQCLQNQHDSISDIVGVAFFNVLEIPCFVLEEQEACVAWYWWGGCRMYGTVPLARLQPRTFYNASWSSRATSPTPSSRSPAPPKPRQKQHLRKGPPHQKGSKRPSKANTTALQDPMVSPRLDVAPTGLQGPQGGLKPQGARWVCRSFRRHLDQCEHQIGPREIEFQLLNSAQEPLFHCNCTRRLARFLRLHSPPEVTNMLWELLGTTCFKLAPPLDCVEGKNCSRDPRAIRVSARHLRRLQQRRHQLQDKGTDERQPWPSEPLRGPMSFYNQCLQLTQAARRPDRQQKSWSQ
rCAG binder conf: r(CAG) RNA repeat binding, confirmation; TO-PRO-1 dye displacement fluorescence; shares compounds with rCAG RNA binder; inhibition, % at 3 µM; actives 70% (n = 4,300);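 active = inhibition above a per-plate cutoff, the mean inhibition of sample wells plus 3 SD, cut at about 35% in these data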;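 note: loss of TO-PRO-1 fluorescence as compound displaces dye from 1x1 AA loop RNA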
DNA CAG counter: disrupts DNA CAG TO-PRO-1 complex, flagging rCAG hits; shares compounds with rCAG RNA binder; d(CAG) DNA oligo TO-PRO-1 dye displacement, fluorescence; inhibition, % at 3 µM; actives 94% (n = 4,300); AID 652068;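 active = inhibition above its plate's cutoff, the mean test-well inhibition plus 3 SD, cut at about 4.8% in these data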;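 note: hits displace the dye from DNA and so lower well fluorescence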
dCAG dye DR: DNA CAG dye complex inhibition, dose response counter-screen | DNA CAG/GTC duplex TO-PRO-1 dye displacement fluorescence | actives 20% (n = 250) | IC50, µM | shares compounds with rCAG RNA binder; in the data active = IC50 below about 10 µM
Large screens that a line does not name were inactive (follow-up assays come after a bar, where shown). Compounds with a hit are over-represented: about 3.2% of the library has one in this group of screens.

CCc1nnc(NS(=O)(=O)c2ccc(N/C=C(\C=O)c3nc4cc(Cl)ccc4o3)cc2)s1	rCAG RNA binder 42 | rCAG binder conf 76 | DNA CAG counter 40
CCCC(=O)Nc1sc(-c2ccccc2)c(-c2ccccc2)c1C(=O)O	rCAG RNA binder 41 | rCAG binder conf inactive | DNA CAG counter inactive
O=C(O)c1ccc(Nc2nc(-c3cc4ccccc4oc3=O)cs2)cc1O	rCAG RNA binder 72 | rCAG binder conf 84 | DNA CAG counter 48
O=C(O)c1[nH]c2ccccc2c1C(c1cc(Br)ccc1O)c1c(C(=O)O)[nH]c2ccccc12	rCAG RNA binder 94.5 | rCAG binder conf 75.7 | DNA CAG counter 39.9
CCSc1nnc(NC(=O)c2csc3c2CCC(C)C3)s1 (stereo not given)	none
COc1cc(Cl)cc(C(c2c(C(=O)O)[nH]c3ccccc23)c2c(C(=O)O)[nH]c3ccccc23)c1O	rCAG RNA binder 92.3 | rCAG binder conf 72.8 | DNA CAG counter 37.9
COc1cc(/C=N/Nc2ccc(Cl)c(C(=O)O)c2)ccc1OC(=O)c1cccs1	rCAG RNA binder 54.3 | rCAG binder conf 69.0 | DNA CAG counter 29.9
CCN(CCCNc1cc2c(c(N)c1S(=O)(=O)O)C(=O)c1ccccc1C2=O)c1ccccc1	rCAG RNA binder 73 | rCAG binder conf 81 | DNA CAG counter 54
C=C1[C@@H](OC(C)=O)C=C[C@@]2(C)C=CC(=O)[C@@](C)(OC(C)=O)[C@@H]2[C@@H](OC(C)=O)[C@]2(O)[C@@H](C)C(=O)O[C@H]2[C@H]1Cl	none
COc1ccc(C)cc1NS(=O)(=O)c1ccccc1	none
Nc1ncnc2c1ncn2[C@@H]1O[C@H](C(=O)N[C@@H](CCc2ccccc2)C(=O)N2CCN(CC(=O)N3CCCC3)CC2)[C@@H](O)[C@H]1O	none (no result: MsrA act)
COc1ccc(-c2nn(-c3ccccc3)cc2/C=C(\CC(=O)O)c2nc3ccccc3s2)cc1OC	rCAG RNA binder 53.3 | rCAG binder conf 63.5 | DNA CAG counter 21.6
Cc1cc(NS(=O)(=O)c2ccc(NC(=O)C(C)Oc3cc(C)c(Cl)c(C)c3)cc2)no1 (stereo not given)	rCAG RNA binder 69 | rCAG binder conf 66 | DNA CAG counter 28
O=C(Nc1cccnc1)c1ccc(Cl)c(S(=O)(=O)N2CCCCC2)c1	none
CCN(CC)C(=O)CC[C@H]1CC[C@]2(CCCN(C(=O)c3ccco3)C2)O1	none (no result: PG9 Ab binder, MsrA act, MsrA inh)
N#Cc1cc(F)cc(OCCCN2CCC(C(O)(c3ccccc3)c3ccccc3)CC2)c1	none (no result: MsrA act)
O=C(Nc1nc(-c2ccccc2)c(C(=O)c2ccccc2)s1)c1ccc(S(=O)(=O)N2CCCCC2)cc1	none
COc1cc(C=Nn2c(-c3cc(-c4ccccc4)n[nH]3)n[nH]c2=S)ccc1OC(C)=O	rCAG RNA binder 58.4 (no result: PG9 Ab binder, MsrA act, MsrA inh) | rCAG binder conf 44.0 | DNA CAG counter 12.8
O=C(CC1SC(=O)N(c2ccccc2)C1=O)Nc1ccc(Br)cc1 (stereo not given)	rCAG RNA binder 42 | rCAG binder conf inactive | DNA CAG counter 8.1
COC(=O)C1CN(CCc2ccccc2)CCS(=O)(=O)N1Cc1ccc(C)cc1 (stereo not given)	none (no result: PG9 Ab binder, MsrA act, MsrA inh)
CCOC(=O)C(=CNc1ccc(Cl)cn1)C(=O)OCC	none
CCc1nnc(NS(=O)(=O)c2ccc(NC(=S)NC(=O)c3ccc(Br)cc3)cc2)s1	rCAG RNA binder 83 | rCAG binder conf 80 | DNA CAG counter 49
CCOC(=O)[C@]12CCCCC/C=C\1N(Cc1ccc(OC)cc1)C(=O)[C@H]2CC(=O)NCC12CC3CC(CC(C3)C1)C2	none (no result: PG9 Ab binder, MsrA act, MsrA inh)
CC(C)c1ccc(NC(=O)C2(C)Cc3c(-c4cccc(C(F)(F)F)c4)ccnc3O2)cc1 (stereo not given)	none
COCCCN1C(=O)[C@H](CC(=O)NCCc2ccccc2OC)[C@]2(C(=O)OC)CCCCC=C12	none (no result: PG9 Ab binder, MsrA act, MsrA inh)
Cc1ccc(N2NC(=O)/C(=C\c3cc4c(cc3[N+](=O)[O-])OCO4)C2=O)cc1C	rCAG RNA binder 64 | rCAG binder conf 45 | DNA CAG counter 18
O=[N+]([O-])c1ccc2[nH]cc(S(=O)(=O)N3CCN(c4cccc(Cl)c4)CC3)c2c1	rCAG RNA binder 43 | rCAG binder conf 37 | DNA CAG counter 20
Cc1cc(NS(=O)(=O)c2ccc(NC(=O)C(C)Oc3ccccc3Cl)cc2)no1 (stereo not given)	rCAG RNA binder 36 | rCAG binder conf inactive | DNA CAG counter inactive
CN1CCC(N[C@@H](Cc2c[nH]c3ccccc23)C(=O)NCC(c2ccccc2)c2ccccc2)(C(=O)NC2CCCCC2)CC1	none (no result: PG9 Ab binder, MsrA act, MsrA inh, rCAG RNA binder)
Cc1cccc(-n2ccc(=O)c(C(=O)Nc3ccc(S(=O)(=O)Nc4nccs4)cc3)n2)c1	rCAG RNA binder 65 | rCAG binder conf inactive | DNA CAG counter 6.0
CCOc1ccc(-n2c(SCC(=O)Nc3ccc(S(=O)(=O)Nc4nccs4)cc3)nnc2-c2ccco2)cc1	rCAG RNA binder 67.9 (no result: PG9 Ab binder, MsrA act, MsrA inh) | rCAG binder conf 68.6 | DNA CAG counter 27.9
Clc1cccc(-c2nc(-c3ccc(-c4nn[nH]n4)cc3)no2)c1	rCAG RNA binder 36 | rCAG binder conf 62 | DNA CAG counter 19 | dCAG dye DR inactive
O=C(CSc1nc2[nH]ncc2c(=O)[nH]1)Nc1ccc(OC(F)(F)F)cc1	none
COCCn1c(SCC(=O)Nc2cc(C)on2)nc2c(c1=O)SC(C)C2 (stereo not given)	none
Cc1cc(C)nc(NS(=O)(=O)c2ccc(NC(=O)CSc3nc4ccccc4[nH]3)cc2)n1	none
COc1cccc(C(=O)NNC(=S)NC2CCCCC2)c1	none
COC(=O)c1cc(-c2c(C)noc2C)c(=O)n2c1CCC2	none (no result: PG9 Ab binder, MsrA act, MsrA inh)
CSc1ncc(Cl)c(C(=O)C(C#N)c2nc3c(C)cc(C)cc3c(=O)[nH]2)n1 (stereo not given)	rCAG RNA binder 62 | rCAG binder conf 81 | DNA CAG counter 50
CCc1nnc(NS(=O)(=O)c2ccc(NC(=O)/C=C/c3ccccc3Cl)cc2)s1	rCAG RNA binder 86 | rCAG binder conf 82 | DNA CAG counter 54
COc1ccc(OC)c(C(=O)CSc2nnc(SCc3cccc4ccccc34)s2)c1	none (no result: PG9 Ab binder, MsrA act, MsrA inh)
Cc1cc(C)c(S(=O)(=O)NC2CCN(Cc3ccccc3)CC2)c(C)c1	none
COc1cc(C=Nn2c(-c3ccc(F)cc3)n[nH]c2=S)ccc1OCc1ccccc1	rCAG RNA binder 49.9 (no result: PG9 Ab binder, MsrA act, MsrA inh) | rCAG binder conf 52.5 | DNA CAG counter 16.9
COC(=O)Cc1ccc2sc(-c3ccccc3)nc2c1	none
O=C(OCc1cn(Cc2ccc(F)cc2)nn1)N1CCOCC1	none (no result: PG9 Ab binder, MsrA act, MsrA inh)
CN1CCN(C(=O)c2cc3c(c(-c4cccc(-c5cc6ccccc6o5)c4)n2)[C@H](CCO)N(S(=O)C(C)(C)C)C3)CC1 (stereo not given in full)	none
FC(F)(F)Oc1cccc(Cn2ccc3ccc(-c4ccc5ccn(Cc6ccccc6)c5c4)cc32)c1	rCAG RNA binder 55 (no result: PG9 Ab binder, MsrA act, MsrA inh) | rCAG binder conf inactive | DNA CAG counter 8.9
O=C(NC(=S)Nc1ccc(Cl)c(C(=O)O)c1)c1ccc(OCc2ccccc2)cc1	rCAG RNA binder 68 | rCAG binder conf 62 | DNA CAG counter 25
O=C(NCCc1c[nH]c2ccccc12)OCc1cn(-c2cccc(C(F)(F)F)c2)nn1	none (no result: PG9 Ab binder, MsrA act, MsrA inh)

Source: PubChem BioAssay (The Scripps Research Institute Molecular Screening Center)
